The panel holds about 83,000 compounds, 20% with a hit somewhere; the sample as a whole holds those more often.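 The test compound was applied at a single concentration to cells in 96-well plates for 48 hours, and percent growth was recorded.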 A number with no mark means an inactive call. Active and inactive are the calls of the source.

The experiment deals with NCI-H460 lung. Description: NCI-60 one-dose screen, 48 h (100 = growth as untreated, 0 = no growth, -100 = all killed). Particulars: 10 µM unless noted. As to the method:
Growth inhibition of the NCI-H460 human Non-Small Cell Lung tumor cell line is measured as a screen for anti-cancer activity. Cells are grown in 96 well plates and exposed to the test compound for 48 hours. Compounds are tested at a single concentration, which is 10^-5 M for most compounds. The reported endpoint is percent growth (GI% or GIPRCNT), where numbers from 0 - 100% represent growth inhibition, and numbers from -100% - 0 represent cell death. For example, a value of 40 represents 60% growth inhibition. A value of 0 means no net growth occurred over the course of the experiment. A value of -40 indicates 40% of cells at the beginning of the experiment died by the end of the experiment. A value of -100 means all cells are dead at the end of the experiment.
NCI-60 Human Tumor Cell Lines Screen was performed using the standard one-dose NCI protocol, which is described in more detail at https://dtp.cancer.gov/discovery_development/nci-60/default.htm.
Compounds with GIPRCNT values below 10 were considered active. Activity score was based on GIPRCNT using the following formula: […]
Score is 0 for GIPRCNT values of 100 or above, 50 for GIPRCNT values of 0, and 100 for GIPRCNT values of -100.
Turning to `O=C1NC(=S)S/C1=C\N1N=C(c2ccc(Cl)cc2)CC1c1ccc(F)cc1` (stereo not given), the growth was 95.8%.
To `N#Cc1c(N)nc2c(nnn2-c2cccc(C(F)(F)F)c2)c1N` belongs 95.9%.
For `CNC(=O)c1c(NC(=O)c2ccc(C(C)(C)C)cc2)sc2c1CCC(=O)C2`, the growth was 1.8% (active).
To `Cc1cc(-c2noc(C(F)(F)F)n2)ccc1N1CCN(c2cc(C(=O)N(C)C)no2)CC1` belongs 75.7%; to `CC(=O)Nc1ccc2c(c1)Cc1c(F)cccc1-2`, 92.2%; to `COc1ccc(-n2ncn(CCCCCCn3cnn(-c4ccc(OC)cc4)c3=O)c2=O)cc1`, 103%.
As to `Nc1c(C(=O)c2ccccc2)nnc2ncnn12`, the growth was 106%.
The result for `CCCCCCCCCCCCCCCCCC1=NCCN1C(=O)OCCO` reads 7.14% (active); that for `C=C1C(=O)O[C@H]2[C@H]1CC/C(Cn1cc(CNCCc3c[nH]c4ccccc34)nn1)=C\CC[C@@]1(C)O[C@@H]21`, 104%; that for `N#C/C(=C\c1ccc(Br)cc1)n1nnc2cc(Cl)c(Cl)cc21`, 56.7%.
On to `CCCCNCC(=O)Nc1ccc(C(=O)OCC)cc1`, for which the growth was 106%.
To `CC(=O)Nc1ccc(-c2cc3c(NCc4ccc(F)cc4)ncnc3s2)cc1` belongs 77.3%; to `C[C@@H](C[C@H](CCOCc1cccnc1)c1ccccc1)c1cc2ccccc2o1`, 98.4%; to `Cn1ccc(Cc2cnc(N)s2)n1`, 106%.
The result for `Clc1ccc(/C=N\N=c2\scc(-c3ccc(Cl)cc3)n2/N=C/c2ccc(Cl)cc2)cc1` reads 97.9%.
To `CCN(CC)CCNc1ccc(C)c2sc3cc(C)ccc3c(=O)c12` belongs 43%; to `COc1ccc(Oc2nc(Nc3ccc(N4CCOCC4)nc3)ncc2NC(=O)c2cc(OC)cc(OC)c2)cc1`, 82.3%.
Regarding `CCCCOc1ccc(NC(=O)n2nc(N=NN(C)C)c3ccc(Cl)cc32)cc1`, the growth was 110%.
In the case of `CCn1nc(C#Cc2c(C)ccc3c(Nc4ccc(Cl)cc4)nccc23)c2c(N)ncnc21`, the growth is 10.6%.
To `Cc1nc(Nc2ccc(NC(=S)Nc3ccccc3)cc2)nc2nc(Nc3cccc(Cl)c3)[nH]c(=O)c12` belongs 114%; to `CCC(=O)OC1=C(C)SC2=NC(c3ccc(Cl)c(Cl)c3)=CC(c3cc(OC)c(OC)c(OC)c3)N21` (stereo not given), 108%.
On to `OC(c1cccc(OCc2ccccc2)c1)c1nnc(-c2ccccc2)o1` (stereo not given), for which the growth is 96%.
In the case of `O=S(=O)(Cc1ccccc1)c1nc2ccccc2s1`, the growth was 103%.
The result for `CCOc1ccc2nc(-c3cccc(OCC(=O)NC(C)C)c3)nc(Nc3ccc(-c4cn[nH]c4)cc3)c2c1` reads -37.9% (active); that for `COc1cc(CNC(=O)/C=C/C=C/c2ccc3c(c2)OCO3)ccc1OCc1cn(-c2ccc(Cl)c(Cl)c2)nn1`, -57.5% (active); that for `Cc1cc(N(CCCNc2ccnc3cc(Cl)ccc23)Cc2ccccn2)nc(N2CCCC2)n1`, 66.4%.
The result for `CC1(C)C(=O)/C(=C\c2cccnc2)C[C@]2(C)[C@H]3CC=C4[C@@H]5C[C@@](C)(C(=O)O)CC[C@]5(C)CC[C@@]4(C)[C@]3(C)CC[C@@H]12` reads 101%.
The result for `CN1CCN(c2ccc3nc(/N=C/c4ccc5sc(-c6ccc([N+](=O)[O-])cc6)nc5c4)sc3c2)CC1` reads 103%; that for `C/C(=N\NC(N)=S)c1nc2ccc(Cl)cc2[nH]1`, 15.3%; that for `Cc1nc(Nc2ccc(NC(=S)Nc3ccccc3)cc2)nc2nc(Nc3ccc(S(=O)(=O)O)cc3)[nH]c(=O)c12`, 108%.
With `Cc1cc(N(CCCNc2ccnc3cc(Cl)ccc23)Cc2ccccn2)nc(N2CCOCC2)n1`, the growth was 99.7%.
To `Cn1cc(-c2ccc3ncc(-c4ccc(CC(=O)Nc5cc(C(C)(C)C)nn5C)cc4)cc3c2)cn1` belongs 8.3% [30 µM] (active); to `Cl.Fc1c[c-]c(-c2ccccn2)c(F)c1.[Pt].c1ccc([PH+](c2ccccc2)c2ccccc2[PH+](c2ccccc2)c2ccccc2)cc1`, -73.2% (active); to `Cc1c(C(=O)O[C@H]2[C@@H]3[C@H](C)CC[C@H]3[C@]3(C)O[C@@]2(C2CCCCC2)C[C@H]3OC(=O)CO)ccc2ccccc12`, -36% (active).
To `Cc1cccc(-c2cc(O)c(C(=O)N3CCOCC3)s2)c1` belongs 17.7%; to `COc1ccc(/C=C2\COc3ccc(O)c(O)c3C2=O)c(OC)c1`, 72.4%; to `CCN(CC)CCCNC(=O)c1ccc(N)cc1`, 103%.
The result for `COC(=O)/C(=C\c1ccc(OC)cc1)C(=O)N1c2ccccc2Sc2ccccc21` reads 96.7%; that for `O=C1c2ccccc2C(=O)c2cc(Cn3cc[n+](Cc4ccc5ccccc5c4)c3)ccc21`, 94%.
Turning to `COc1c(C)cnc(CSc2nc(-c3ccc(C)cc3)cn2-c2ccc(Cl)cc2)c1C`, the growth is 101%.

For the origin of these results see PubChem BioAssay (NCI).
